Inconclusive results are not listed. A call without a number means that no potency is given here. Activity calls are given as the source filed them. Calls follow the shape of the dose curve; as a rule, active = well fitted inhibition curve with a large enough effect; inconclusive = small, poorly fitted or top-dose-only effect; inactive = flat fitted curve, though single readings scatter.
Tests used:
Assay in all cases: qHTS profiling for inhibitors of Plasmodium falciparum proliferation (AID 504749); also: nearly all actives have a fitted effect of over 60% in size
Details in all cases: P. falciparum in erythrocytes, SYBR Green DNA, 72 h; series mostly up to 28.7 µM
CP315 = test system: CP315
Procedure, shortened: (§1)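 Parasite proliferation within erythrocytes, 72 h exposure. Endpoint: SYBR Green I fluorescence after overnight lysis at room temperature. Controls: 0.29 uM artemisinin, DMSO.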

CP325 = test system: CP325
Procedure, shortened: as §1

CP329 = test system: CP329
Procedure, shortened: as §1

CP335 = test system: CP335
Procedure, shortened: as §1

DFO2036 = test system: DFO2036
Procedure, shortened: as §1

DIV14 = test system: DIV14
Procedure, shortened: as §1

DIV17 = test system: DIV17
Procedure, shortened: as §1

DIV30 = test system: DIV30
Procedure, shortened: as §1

Dd2 = test system: Dd2
Procedure, shortened: as §1

ECU = test system: ECU
Procedure, shortened: as §1
Potency is read from the fitted curve at half-maximal effect.

| Structure (SMILES) | Potency (CP315) | Potency (CP325) | Potency (CP329) | Potency (CP335) | Potency (DFO2036) | Potency (DIV14) | Potency (DIV17) | Potency (DIV30) | Potency (Dd2) | Potency (ECU) |
| --- | --- | --- | --- | --- | --- | --- | --- | --- | --- | --- |
| CCC(C)[C@@H](N)C(=O)O (stereo partly specified) | inactive | inactive | inactive | inactive | inactive | inactive | inactive | inactive | inactive | inactive |
| C=CC(=O)O | inactive | inactive | inactive | inactive | inactive |  | inactive | inactive | inactive | inactive |
| CO/N=C(/C(=O)N[C@@H]1C(=O)N2C(C(=O)O)=C(COC(N)=O)CS[C@H]12)c1ccco1 | inactive | inactive | inactive | inactive | inactive | inactive |  | inactive | inactive | inactive |
| O=C1c2ccccc2CN2C(=O)c3ccccc3CN12 | inactive | inactive | inactive | inactive | inactive | inactive |  | inactive | inactive |  |
| CC(C)OC(=O)Nc1ccc2nc(-c3cscn3)[nH]c2c1 | inactive | inactive | inactive | inactive | inactive | inactive |  | inactive | inactive | inactive |
| O=C(O)c1cc(N=Nc2ccc(O)c(C(=O)O)c2)ccc1O | inactive | inactive | inactive | inactive | inactive |  | inactive | inactive | inactive | inactive |
| CC(C)(Oc1ccc(C2CCCc3ccccc32)cc1)C(=O)O (stereo unspecified) | inactive | inactive | inactive | inactive | inactive | inactive | inactive | inactive | inactive | inactive |
| CCCCC(CC)CCC(CC(C)C)OS(=O)(=O)O (stereo unspecified) | inactive | inactive | inactive | inactive | inactive | inactive | inactive | inactive | inactive | inactive |
| O=C(O)/C=C/C(=O)Nc1ccc(S(=O)(=O)Nc2nccs2)cc1 | inactive | inactive | inactive | inactive | inactive | inactive | inactive | inactive | inactive | inactive |
| COc1ccccc1N1CCN(CCCC(=O)c2ccc(F)cc2)CC1 | inactive | inactive | inactive | inactive | inactive |  |  | inactive | inactive | inactive |
| NC(N)=O | inactive | inactive | inactive | inactive | inactive |  | inactive | inactive | inactive | inactive |
| C[C@H]1O[C@@H](O[C@H]2[C@@H](O)C[C@H](O[C@H]3[C@@H](O)C[C@H](O[C@H]4CC[C@@]5(C)[C@H](CC[C@@H]6[C@@H]5C[C@@H](O)[C@]5(C)[C@@H](C7=CC(=O)OC7)CC[C@]65O)C4)O[C@@H]3C)O[C@@H]2C)C[C@H](O)[C@@H]1O | inactive | inactive | inactive | inactive | inactive |  | inactive | inactive | inactive | inactive |
| CC(C)NCC(O)COc1ccccc1-n1cccc1 (stereo unspecified) | inactive | inactive | inactive | inactive | inactive |  | inactive | inactive |  | inactive |
| O=C(CCCN1CCN2CCCC2C1)c1ccc(F)cc1 (stereo unspecified) | inactive | inactive | inactive | inactive | inactive |  |  | inactive | 12.6 µM (active) | inactive |
| CC(CNC(=O)c1cccnc1)NC(=O)c1cccnc1 (stereo unspecified) | inactive | inactive | inactive | inactive | inactive | inactive | inactive | inactive | inactive | inactive |

Reference: PubChem BioAssay (NCATS)
